# Columns and labels:
# Assay in all cases: DAPPL (digital affinity profiling via proximity ligation, sequencing); 10 mM Tris-HCl pH 7.5, 50 mM NaCl, 1 mM DTT, 4% glycerol, room temperature, 30 min; GST-TFs on glutathione beads, 16-mer random dsDNA library, 0.1% formaldehyde crosslink after washing; high values mean tight binding
# [1] = target: T1, FLI1 (Homo sapiens, UniProt Q01543 1-452); conditions: protein: recombinant; tags: N-terminal GST; dsDNA, one strand shown
# T1 sequence: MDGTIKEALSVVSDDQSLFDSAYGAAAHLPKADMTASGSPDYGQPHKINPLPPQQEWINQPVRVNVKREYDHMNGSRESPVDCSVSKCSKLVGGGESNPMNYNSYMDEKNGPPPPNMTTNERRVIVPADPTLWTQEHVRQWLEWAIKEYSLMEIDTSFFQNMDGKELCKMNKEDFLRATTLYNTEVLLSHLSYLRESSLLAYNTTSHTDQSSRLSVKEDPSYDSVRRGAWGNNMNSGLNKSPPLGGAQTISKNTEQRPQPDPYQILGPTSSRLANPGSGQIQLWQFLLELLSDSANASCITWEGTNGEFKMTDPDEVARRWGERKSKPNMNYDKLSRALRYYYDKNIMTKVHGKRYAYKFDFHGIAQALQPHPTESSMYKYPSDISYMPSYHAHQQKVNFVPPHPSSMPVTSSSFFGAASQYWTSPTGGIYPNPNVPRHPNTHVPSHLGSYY
# Summary of the method: (§1)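 Human transcription factors were made in yeast as GST fusions, captured on glutathione beads and barcoded with DNA. With a tag-only sample included, the pool was incubated with 200 nmole of a random double-stranded 16-mer DNA library in Tris/NaCl/DTT/glycerol buffer at room temperature for 30 min, then crosslinked with 0.1% formaldehyde after washing, ligated by proximity, amplified and sequenced. For binding signal, each hexamer's read frequency for a factor is divided by its frequency for the tag-only sample.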
# [2] = target: T2, ELK1 (Homo sapiens, UniProt P19419 1-428); conditions: protein: recombinant; tags: N-terminal GST; dsDNA, one strand shown
# T2 sequence: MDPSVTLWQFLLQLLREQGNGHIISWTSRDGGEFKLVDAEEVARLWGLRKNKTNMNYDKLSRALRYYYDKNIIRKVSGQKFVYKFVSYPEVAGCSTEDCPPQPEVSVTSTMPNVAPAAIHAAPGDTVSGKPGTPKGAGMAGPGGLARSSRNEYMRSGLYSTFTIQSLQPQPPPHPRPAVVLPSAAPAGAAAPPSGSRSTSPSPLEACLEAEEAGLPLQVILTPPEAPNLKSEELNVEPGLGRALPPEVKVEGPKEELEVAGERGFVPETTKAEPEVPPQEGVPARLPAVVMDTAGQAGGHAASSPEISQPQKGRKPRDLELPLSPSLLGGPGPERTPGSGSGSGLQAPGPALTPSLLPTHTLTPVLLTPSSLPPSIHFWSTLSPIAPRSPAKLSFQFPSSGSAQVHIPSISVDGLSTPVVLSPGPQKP
# Summary of the method: as §1
# [3] = target: T3, GABPA (Homo sapiens, UniProt Q06546 1-454); conditions: protein: recombinant; tags: N-terminal GST; dsDNA, one strand shown
# T3 sequence: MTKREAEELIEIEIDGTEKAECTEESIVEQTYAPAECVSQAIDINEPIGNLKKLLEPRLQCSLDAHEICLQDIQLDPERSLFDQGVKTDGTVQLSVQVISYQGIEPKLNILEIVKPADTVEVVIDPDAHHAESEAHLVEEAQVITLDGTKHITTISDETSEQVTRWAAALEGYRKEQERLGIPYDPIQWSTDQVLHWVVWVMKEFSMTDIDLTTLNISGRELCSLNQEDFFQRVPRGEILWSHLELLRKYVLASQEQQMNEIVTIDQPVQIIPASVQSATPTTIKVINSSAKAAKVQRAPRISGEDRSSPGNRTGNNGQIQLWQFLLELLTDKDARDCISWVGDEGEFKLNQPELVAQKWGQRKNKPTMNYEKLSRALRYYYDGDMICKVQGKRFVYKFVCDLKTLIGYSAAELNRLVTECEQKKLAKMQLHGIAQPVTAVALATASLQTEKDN
# Summary of the method: as §1
# [4] = target: T4, ERG (Homo sapiens, UniProt P11308 1-479); conditions: protein: recombinant; tags: N-terminal GST; dsDNA, one strand shown
# T4 sequence: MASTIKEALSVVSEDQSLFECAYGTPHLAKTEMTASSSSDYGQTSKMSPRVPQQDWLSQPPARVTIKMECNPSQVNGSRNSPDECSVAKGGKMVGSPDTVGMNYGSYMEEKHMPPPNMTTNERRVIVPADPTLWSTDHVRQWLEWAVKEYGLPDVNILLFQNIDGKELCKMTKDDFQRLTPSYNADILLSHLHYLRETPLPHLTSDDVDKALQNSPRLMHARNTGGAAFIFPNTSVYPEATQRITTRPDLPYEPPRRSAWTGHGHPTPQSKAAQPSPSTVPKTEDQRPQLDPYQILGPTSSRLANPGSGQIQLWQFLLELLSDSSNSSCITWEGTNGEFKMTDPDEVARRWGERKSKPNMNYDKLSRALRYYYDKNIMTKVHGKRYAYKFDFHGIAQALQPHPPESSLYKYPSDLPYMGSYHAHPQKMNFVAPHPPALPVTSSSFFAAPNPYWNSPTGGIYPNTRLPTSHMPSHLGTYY
# Summary of the method: as §1
# [5] = target: ELF1 (Homo sapiens, UniProt P32519 1-619); conditions: protein: recombinant; tags: N-terminal GST; dsDNA, one strand shown
# Summary of the method: as §1
# [6] = target: T5, EHF (Homo sapiens, UniProt Q9NZC4 1-300); conditions: protein: recombinant; tags: N-terminal GST; dsDNA, one strand shown
# T5 sequence: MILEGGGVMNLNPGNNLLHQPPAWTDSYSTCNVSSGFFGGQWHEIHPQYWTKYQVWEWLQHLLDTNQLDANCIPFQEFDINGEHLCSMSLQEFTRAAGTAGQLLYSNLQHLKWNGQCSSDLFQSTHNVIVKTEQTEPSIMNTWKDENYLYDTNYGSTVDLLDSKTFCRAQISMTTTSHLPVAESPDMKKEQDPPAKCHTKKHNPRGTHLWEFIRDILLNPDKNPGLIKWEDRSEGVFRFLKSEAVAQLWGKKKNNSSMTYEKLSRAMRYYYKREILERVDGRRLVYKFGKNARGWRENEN
# Summary of the method: as §1
# [7] = target: SPI1 (Homo sapiens, UniProt P17947 1-270); conditions: protein: recombinant; tags: N-terminal GST; dsDNA, one strand shown
# Summary of the method: as §1
# [8] = target: SPIB (Homo sapiens, UniProt Q01892 1-262); conditions: protein: recombinant; tags: N-terminal GST; dsDNA, one strand shown
# Summary of the method: as §1
# [9] = target: T6, ELK3 (Homo sapiens, UniProt P41970 1-407); conditions: protein: recombinant; tags: N-terminal GST; dsDNA, one strand shown
# T6 sequence: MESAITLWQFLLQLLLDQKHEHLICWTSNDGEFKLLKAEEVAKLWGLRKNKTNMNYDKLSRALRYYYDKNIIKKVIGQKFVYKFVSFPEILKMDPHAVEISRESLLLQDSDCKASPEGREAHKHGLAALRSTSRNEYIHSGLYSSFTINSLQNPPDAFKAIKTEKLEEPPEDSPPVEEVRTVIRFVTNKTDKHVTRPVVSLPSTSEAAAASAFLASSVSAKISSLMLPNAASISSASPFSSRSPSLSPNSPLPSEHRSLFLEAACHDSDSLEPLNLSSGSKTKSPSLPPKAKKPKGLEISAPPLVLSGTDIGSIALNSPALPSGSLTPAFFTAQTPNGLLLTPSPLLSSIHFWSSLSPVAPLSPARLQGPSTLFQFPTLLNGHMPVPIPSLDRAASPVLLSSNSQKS
# Summary of the method: as §1
# [10] = target: T7, FEV (Homo sapiens, UniProt Q99581 1-238); conditions: protein: recombinant; tags: N-terminal GST; dsDNA, one strand shown
# T7 sequence: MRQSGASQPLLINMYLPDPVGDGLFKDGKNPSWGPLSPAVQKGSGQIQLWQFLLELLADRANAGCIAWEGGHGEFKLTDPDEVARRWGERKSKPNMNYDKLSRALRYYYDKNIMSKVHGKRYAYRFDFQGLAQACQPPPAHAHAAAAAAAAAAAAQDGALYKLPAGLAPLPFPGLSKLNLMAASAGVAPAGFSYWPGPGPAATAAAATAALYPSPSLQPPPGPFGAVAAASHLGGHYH
# Summary of the method: as §1
# [11] = target: ETV5 (Homo sapiens, UniProt P41161 1-510); conditions: protein: recombinant; tags: N-terminal GST; dsDNA, one strand shown
# Summary of the method: as §1
# [12] = target: HSF1 (Homo sapiens, UniProt Q00613 1-529); conditions: protein: recombinant; tags: N-terminal GST; chain copies: 3; dsDNA, one strand shown
# Summary of the method: as §1
# [13] = target: T8, SPIC (Homo sapiens, UniProt Q8N5J4 1-248); conditions: protein: recombinant; tags: N-terminal GST; dsDNA, one strand shown
# T8 sequence: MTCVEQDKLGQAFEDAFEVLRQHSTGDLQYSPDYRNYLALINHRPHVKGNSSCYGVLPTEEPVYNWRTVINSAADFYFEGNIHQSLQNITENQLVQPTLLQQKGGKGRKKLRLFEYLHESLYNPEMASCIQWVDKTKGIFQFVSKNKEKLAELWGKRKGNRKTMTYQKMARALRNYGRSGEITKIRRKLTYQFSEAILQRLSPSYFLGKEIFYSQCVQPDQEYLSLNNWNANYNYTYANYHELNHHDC
# Summary of the method: as §1
# [14] = target: ELF4 (Homo sapiens, UniProt Q99607 1-663); conditions: protein: recombinant; tags: N-terminal GST; dsDNA, one strand shown
# Summary of the method: as §1
# [15] = target: T9, ELK4 (Homo sapiens, UniProt P28324-2 1-405); conditions: protein: recombinant; tags: N-terminal GST; dsDNA, one strand shown
# T9 sequence: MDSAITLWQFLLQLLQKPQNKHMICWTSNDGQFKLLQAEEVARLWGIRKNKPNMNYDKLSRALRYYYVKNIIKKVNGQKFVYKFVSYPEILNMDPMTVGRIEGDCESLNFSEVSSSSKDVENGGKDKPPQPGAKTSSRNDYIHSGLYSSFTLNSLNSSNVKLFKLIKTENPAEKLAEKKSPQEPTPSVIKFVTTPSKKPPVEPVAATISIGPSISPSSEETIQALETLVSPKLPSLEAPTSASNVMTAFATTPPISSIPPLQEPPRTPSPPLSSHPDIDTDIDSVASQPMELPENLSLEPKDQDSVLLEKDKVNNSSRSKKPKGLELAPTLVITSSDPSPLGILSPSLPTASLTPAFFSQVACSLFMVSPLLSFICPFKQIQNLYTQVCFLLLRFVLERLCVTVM
# Summary of the method: as §1
# [16] = target: T10, ETV2 (Homo sapiens, UniProt O00321 1-342); conditions: protein: recombinant; tags: N-terminal GST; dsDNA, one strand shown
# T10 sequence: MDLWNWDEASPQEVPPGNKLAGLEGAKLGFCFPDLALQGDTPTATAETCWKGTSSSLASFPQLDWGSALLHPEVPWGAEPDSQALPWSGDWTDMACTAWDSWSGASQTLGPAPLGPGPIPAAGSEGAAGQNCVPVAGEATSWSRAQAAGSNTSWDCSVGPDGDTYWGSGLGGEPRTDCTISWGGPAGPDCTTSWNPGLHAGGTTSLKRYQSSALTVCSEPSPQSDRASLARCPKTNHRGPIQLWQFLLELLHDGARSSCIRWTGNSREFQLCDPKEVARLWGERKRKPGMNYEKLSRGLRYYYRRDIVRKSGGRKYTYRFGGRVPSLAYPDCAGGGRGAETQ
# Summary of the method: as §1
# [17] = target: T11, ELF3 (Homo sapiens, UniProt P78545 1-371); conditions: protein: recombinant; tags: N-terminal GST; dsDNA, one strand shown
# T11 sequence: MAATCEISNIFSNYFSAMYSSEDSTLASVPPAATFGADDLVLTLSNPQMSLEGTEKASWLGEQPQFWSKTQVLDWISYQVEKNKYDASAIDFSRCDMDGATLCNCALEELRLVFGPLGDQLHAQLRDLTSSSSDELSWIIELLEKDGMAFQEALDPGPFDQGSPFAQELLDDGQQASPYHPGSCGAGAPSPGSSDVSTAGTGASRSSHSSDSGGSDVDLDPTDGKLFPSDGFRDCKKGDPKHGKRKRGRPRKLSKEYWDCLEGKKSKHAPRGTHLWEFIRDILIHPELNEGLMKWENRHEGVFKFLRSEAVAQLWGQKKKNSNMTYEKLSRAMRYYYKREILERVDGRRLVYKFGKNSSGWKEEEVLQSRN
# Summary of the method: as §1
# [18] = target: CRX (Homo sapiens, UniProt O43186 1-299); conditions: protein: recombinant; tags: N-terminal GST; dsDNA, one strand shown
# Summary of the method: as §1
# [19] = target: ETV1 (Homo sapiens, UniProt P50549 1-477); conditions: protein: recombinant; tags: N-terminal GST; dsDNA, one strand shown
# Summary of the method: as §1
# ETV5, sequence (P41161 whole entry): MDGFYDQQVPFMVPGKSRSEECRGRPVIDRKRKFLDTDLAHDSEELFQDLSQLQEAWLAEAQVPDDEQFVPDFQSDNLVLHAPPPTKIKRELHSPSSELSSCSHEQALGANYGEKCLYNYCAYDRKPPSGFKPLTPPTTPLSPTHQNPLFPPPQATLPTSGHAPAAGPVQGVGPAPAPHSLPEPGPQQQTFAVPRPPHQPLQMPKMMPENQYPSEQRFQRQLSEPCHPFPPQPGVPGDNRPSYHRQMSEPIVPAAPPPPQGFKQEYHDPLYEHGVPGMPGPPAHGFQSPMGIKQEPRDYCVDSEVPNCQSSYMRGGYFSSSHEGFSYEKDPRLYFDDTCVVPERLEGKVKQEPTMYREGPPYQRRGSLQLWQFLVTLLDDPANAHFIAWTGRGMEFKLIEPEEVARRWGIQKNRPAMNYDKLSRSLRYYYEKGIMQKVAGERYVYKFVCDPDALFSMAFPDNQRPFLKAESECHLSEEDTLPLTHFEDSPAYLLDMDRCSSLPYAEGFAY
# ELF1, sequence (P32519 whole entry): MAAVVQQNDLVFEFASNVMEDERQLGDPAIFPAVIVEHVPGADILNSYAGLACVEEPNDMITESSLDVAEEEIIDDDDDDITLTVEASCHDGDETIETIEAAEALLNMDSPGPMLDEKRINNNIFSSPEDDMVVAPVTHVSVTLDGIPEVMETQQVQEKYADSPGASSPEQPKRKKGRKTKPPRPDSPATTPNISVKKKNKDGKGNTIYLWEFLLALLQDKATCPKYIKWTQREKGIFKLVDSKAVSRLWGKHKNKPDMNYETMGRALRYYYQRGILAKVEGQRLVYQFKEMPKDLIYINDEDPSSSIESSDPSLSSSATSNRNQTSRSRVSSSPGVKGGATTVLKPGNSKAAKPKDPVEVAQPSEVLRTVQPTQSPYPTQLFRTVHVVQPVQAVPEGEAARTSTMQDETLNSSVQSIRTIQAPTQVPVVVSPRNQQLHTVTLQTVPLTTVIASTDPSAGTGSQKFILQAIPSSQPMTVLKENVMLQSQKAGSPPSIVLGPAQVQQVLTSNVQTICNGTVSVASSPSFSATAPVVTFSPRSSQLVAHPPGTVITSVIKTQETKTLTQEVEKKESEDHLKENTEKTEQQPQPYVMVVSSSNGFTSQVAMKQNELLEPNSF
# ETV1, sequence (P50549 whole entry): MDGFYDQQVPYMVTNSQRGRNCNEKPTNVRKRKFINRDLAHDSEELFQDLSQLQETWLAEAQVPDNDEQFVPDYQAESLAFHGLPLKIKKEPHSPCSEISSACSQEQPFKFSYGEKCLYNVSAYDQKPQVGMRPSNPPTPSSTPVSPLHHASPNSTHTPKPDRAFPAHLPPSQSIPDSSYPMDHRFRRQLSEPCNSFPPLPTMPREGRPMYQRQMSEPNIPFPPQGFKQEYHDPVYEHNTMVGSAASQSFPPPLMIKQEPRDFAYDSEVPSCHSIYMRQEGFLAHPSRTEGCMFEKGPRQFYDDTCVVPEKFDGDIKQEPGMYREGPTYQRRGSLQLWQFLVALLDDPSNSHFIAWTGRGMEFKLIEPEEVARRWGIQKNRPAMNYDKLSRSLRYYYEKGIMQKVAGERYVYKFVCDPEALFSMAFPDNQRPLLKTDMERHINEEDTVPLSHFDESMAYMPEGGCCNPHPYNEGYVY
# ELF4, sequence (Q99607 whole entry): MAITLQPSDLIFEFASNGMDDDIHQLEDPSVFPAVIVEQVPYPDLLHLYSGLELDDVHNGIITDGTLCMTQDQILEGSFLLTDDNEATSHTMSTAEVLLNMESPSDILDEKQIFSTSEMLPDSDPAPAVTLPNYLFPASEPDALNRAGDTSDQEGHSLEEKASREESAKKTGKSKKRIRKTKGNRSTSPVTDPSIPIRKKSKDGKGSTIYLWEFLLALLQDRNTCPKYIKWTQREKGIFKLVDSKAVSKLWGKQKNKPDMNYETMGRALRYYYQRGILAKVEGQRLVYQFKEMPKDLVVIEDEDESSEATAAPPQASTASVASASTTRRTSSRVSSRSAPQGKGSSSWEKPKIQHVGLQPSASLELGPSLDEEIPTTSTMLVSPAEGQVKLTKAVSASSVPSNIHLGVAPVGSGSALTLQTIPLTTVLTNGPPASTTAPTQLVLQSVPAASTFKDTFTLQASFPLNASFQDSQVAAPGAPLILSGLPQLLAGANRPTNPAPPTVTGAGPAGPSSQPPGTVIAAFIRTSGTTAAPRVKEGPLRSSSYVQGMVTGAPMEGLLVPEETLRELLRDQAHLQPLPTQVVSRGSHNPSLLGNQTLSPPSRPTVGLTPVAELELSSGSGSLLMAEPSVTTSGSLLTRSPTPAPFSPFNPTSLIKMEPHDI
# CRX, sequence (O43186 whole entry): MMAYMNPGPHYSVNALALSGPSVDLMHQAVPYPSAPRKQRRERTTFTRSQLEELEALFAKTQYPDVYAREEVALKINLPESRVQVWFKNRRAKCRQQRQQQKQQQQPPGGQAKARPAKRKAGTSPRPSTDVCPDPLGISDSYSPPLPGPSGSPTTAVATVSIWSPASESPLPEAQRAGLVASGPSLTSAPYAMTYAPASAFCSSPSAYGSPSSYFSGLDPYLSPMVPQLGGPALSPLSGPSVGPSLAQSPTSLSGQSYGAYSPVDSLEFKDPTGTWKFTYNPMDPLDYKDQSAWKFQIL
# HSF1, sequence (Q00613 whole entry): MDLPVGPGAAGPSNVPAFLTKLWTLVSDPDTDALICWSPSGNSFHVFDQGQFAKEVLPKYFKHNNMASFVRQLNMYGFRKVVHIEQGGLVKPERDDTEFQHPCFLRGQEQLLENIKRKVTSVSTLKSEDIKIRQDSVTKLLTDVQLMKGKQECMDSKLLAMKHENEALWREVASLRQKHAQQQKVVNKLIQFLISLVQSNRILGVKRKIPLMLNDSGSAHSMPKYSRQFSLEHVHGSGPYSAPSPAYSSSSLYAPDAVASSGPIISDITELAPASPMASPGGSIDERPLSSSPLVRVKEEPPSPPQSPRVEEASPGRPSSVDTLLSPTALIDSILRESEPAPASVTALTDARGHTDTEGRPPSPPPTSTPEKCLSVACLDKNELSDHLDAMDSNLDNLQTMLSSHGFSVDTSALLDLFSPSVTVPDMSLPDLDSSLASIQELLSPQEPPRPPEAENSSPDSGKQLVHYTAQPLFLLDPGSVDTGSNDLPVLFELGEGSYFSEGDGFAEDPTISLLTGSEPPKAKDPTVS
# SPIB, sequence (Q01892 whole entry): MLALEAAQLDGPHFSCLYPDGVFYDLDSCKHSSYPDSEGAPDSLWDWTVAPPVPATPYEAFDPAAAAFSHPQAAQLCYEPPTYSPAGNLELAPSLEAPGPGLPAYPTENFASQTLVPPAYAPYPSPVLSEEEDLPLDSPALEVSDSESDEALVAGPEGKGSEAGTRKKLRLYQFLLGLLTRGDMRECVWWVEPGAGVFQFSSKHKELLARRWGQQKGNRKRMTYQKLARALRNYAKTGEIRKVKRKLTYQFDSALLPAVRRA
sequence,measurement,setting,value
TCACAA,binding signal,[1],"1.18 fold enrichment (6-mer frequency, TF over GST control)"
same,binding signal,[2],"1.14 fold enrichment (6-mer frequency, TF over GST control)"
same,binding signal,[3],"1.21 fold enrichment (6-mer frequency, TF over GST control)"
same,binding signal,[4],"1.11 fold enrichment (6-mer frequency, TF over GST control)"
same,binding signal,[5],"1.23 fold enrichment (6-mer frequency, TF over GST control)"
same,binding signal,[6],"1.11 fold enrichment (6-mer frequency, TF over GST control)"
same,binding signal,[7],"1.06 fold enrichment (6-mer frequency, TF over GST control)"
same,binding signal,[8],"1.13 fold enrichment (6-mer frequency, TF over GST control)"
same,binding signal,[9],"1.17 fold enrichment (6-mer frequency, TF over GST control)"
same,binding signal,[10],"1.14 fold enrichment (6-mer frequency, TF over GST control)"
same,binding signal,[11],"1.12 fold enrichment (6-mer frequency, TF over GST control)"
same,binding signal,[12],"1.03 fold enrichment (6-mer frequency, TF over GST control)"
same,binding signal,[13],"1.18 fold enrichment (6-mer frequency, TF over GST control)"
same,binding signal,[14],"1.12 fold enrichment (6-mer frequency, TF over GST control)"
same,binding signal,[15],"1.21 fold enrichment (6-mer frequency, TF over GST control)"
same,binding signal,[16],"1.16 fold enrichment (6-mer frequency, TF over GST control)"
same,binding signal,[17],"1.15 fold enrichment (6-mer frequency, TF over GST control)"
same,binding signal,[18],"1.09 fold enrichment (6-mer frequency, TF over GST control)"
same,binding signal,[19],"1.13 fold enrichment (6-mer frequency, TF over GST control)"
